Reference: the supplement of paper PMC10515830
Structures can show the parent of a compound that is named as a salt.

Legend:
Details in all cases: 10 µM; exposure time 6 h
[1] = test system: Danio rerio larvae (5 dpf); assay: difference in excitability vs DMSO (percentage points); higher = more excitable than DMSO
Procedure, shortened: (§1)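 Wild-type zebrafish larvae at 5 dpf were kept in 96-well plates and exposed for 6 h to 100 µL egg water holding library compound at a final concentration of 10 µM. From 3 h into exposure, the plates were held at 28.5 ℃ and photographed every 6 s through a 3-h programme of moving lines and 100 ms, 400Hz tones. Each behaviour was scored by Z-LaP Tracker, a DeepLabCut model, and averaged over 48 larvae per compound. Every value gives the compound mean minus the vehicle control mean, in percentage points.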

[2] = test system: Danio rerio larvae (5 dpf); assay: difference in startle response vs DMSO (percentage points); higher = stronger startle than DMSO
Procedure, shortened: as §1

[3] = test system: Danio rerio larvae (5 dpf); assay: difference in activity during first hour vs DMSO (percentage points); higher = more activity than DMSO
Procedure, shortened: as §1

[4] = test system: Danio rerio larvae (5 dpf); assay: difference in habituation to acoustic stimuli vs DMSO (percentage points); higher = more habituation than DMSO
Procedure, shortened: as §1

[5] = test system: Danio rerio larvae (5 dpf); assay: difference in combined optomotor response to red, green and blue moving lines vs DMSO (percentage points); higher = stronger optomotor response than DMSO
Procedure, shortened: as §1

SMILES | difference in excitability [1] | difference in startle response [2] | difference in activity during first hour [3] | difference in habituation to acoustic stimuli [4] | difference [5]
O=C(c1ccccc1)c1ccc2n1CCC2C(=O)O (stereo not given) [Ketorolac (tromethamine salt)] | -0.0297 | 5.09 | -3.37 | 7.86 | -1.11
CCC1=C[C@@H]2CN(C1)Cc1c([nH]c3ccccc13)[C@@](C(=O)OC)(c1cc3c(cc1OC)N(C)[C@H]1[C@@](O)(C(=O)OC)[C@H](OC(C)=O)[C@]4(CC)C=CCN5CC[C@]31[C@@H]54)C2 [Vinorelbine (tartrate)] | 11.6 | -5.75 | 3.25 | -2.19 | -4.51
C#CCC(Cc1cnc2nc(N)nc(N)c2n1)c1ccc(C(=O)N[C@@H](CCC(=O)O)C(=O)O)cc1 (stereo not given in full) [Pralatrexate] | 7.8 | 7.47 | 0.4 | 4.28 | 4.2
COc1ccc(OC)c(C(O)CNC(=O)CN)c1 (stereo not given) [Midodrine (hydrochloride)] | 7.59 | -5.94 | 6.73 | 0.23 | 5.44
CC=CC(=O)N(CC)c1ccccc1C [Crotamiton] | 0.486 | 3.97 | -3.58 | 4.95 | -3.13
CC[C@H](C)[C@H](N)C1=N[C@H](C(=O)N[C@@H](CC(C)C)C(=O)N[C@H](CCC(=O)[O-])C(=O)N[C@H](C(=O)N[C@H]2CCCCNC(=O)[C@H](CC(N)=O)NC(=O)[C@@H](CC(=O)[O-])NC(=O)[C@H](Cc3cnc[nH]3)NC(=O)[C@@H](Cc3ccccc3)NC(=O)[C@H]([C@@H](C)CC)NC(=O)[C@@H](CCCN)NC2=O)[C@@H](C)CC)CS1.[Zn+2] [Bacitracin (zinc)] | 20.6 | -4.52 | 30.1 | -11 | -7.98
N#Cc1cc(NC(=O)C(=O)O)c(Cl)c(NC(=O)C(=O)O)c1 [Lodoxamide] | 4.92 | 3.04 | -7.99 | 1.72 | 1.61
CCN(CC)C(=O)[C@@]1(c2ccccc2)C[C@H]1CN [Levomilnacipran (hydrochloride)] | 9.82 | 0.949 | -23 | -1.84 | -14.2
CCCCc1oc2ccc(NS(C)(=O)=O)cc2c1C(=O)c1ccc(OCCCN(CCCC)CCCC)cc1 [Dronedarone (hydrochloride)] | 7.9 | -9.8 | 11.1 | -12.7 | -11.9
O=C1CCc2ccc(OCCCCN3CCN(c4cccc(Cl)c4Cl)CC3)cc2N1 [Aripiprazole] | 14.5 | 5.72 | 12.4 | -8.81 | -3.23
CO[C@H]1C[C@@H]2CC[C@@H](C)[C@@](O)(O2)C(=O)C(=O)N2CCCC[C@H]2C(=O)O[C@H]([C@H](C)C[C@@H]2CC[C@@H](O)[C@H](OC)C2)CC(=O)[C@H](C)/C=C(\C)[C@@H](O)[C@@H](OC)C(=O)[C@H](C)C[C@H](C)/C=C/C=C/C=C/1C [Rapamycin] | 5.81 | -2.33 | 0.761 | -0.387 | 3.4
C[C@H](Cn1cnc2c(N)ncnc21)OCP(=O)(O)O [Tenofovir] | -6.21 | 0.269 | 0.971 | -2.1 | 5.37
Cc1nc2c([nH]1)-c1ccccc1N(C(=O)c1ccc(NC(=O)c3ccccc3-c3ccccc3)cc1)CC2 [Conivaptan (hydrochloride)] | 12.9 | 4.28 | -10.7 | 3.17 | -0.877
CC(=O)O[C@@]12CO[C@@H]1C[C@H](O)[C@@]1(C)C(=O)[C@H](O)C3=C(C)[C@@H](OC(=O)[C@H](O)[C@@H](NC(=O)OC(C)(C)C)c4ccccc4)C[C@@](O)([C@@H](OC(=O)c4ccccc4)[C@H]21)C3(C)C [Docetaxel (hydrate)] | 4.98 | -2.23 | -2.75 | -0.117 | -1.11
Cc1c2oc3c(C)ccc(C(=O)N[C@@H]4C(=O)N[C@H](C(C)C)C(=O)N5CCC[C@H]5C(=O)N(C)CC(=O)N(C)[C@@H](C(C)C)C(=O)O[C@@H]4C)c3nc-2c(C(=O)N[C@@H]2C(=O)N[C@H](C(C)C)C(=O)N3CCC[C@H]3C(=O)N(C)CC(=O)N(C)[C@@H](C(C)C)C(=O)O[C@@H]2C)c(N)c1=O [Actinomycin D] | 5.1 | -6.8 | 6.02 | 4.18 | -0.162
C[C@]12CC[C@@H]3c4ccc(O)cc4C[C@@H](CCCCCCCCC[S+]([O-])CCCC(F)(F)C(F)(F)F)[C@H]3[C@@H]1CC[C@@H]2O (stereo not given in full) [Fulvestrant] | 1.25 | 0.684 | -0.447 | 1.81 | 1.43
C[N+]1(C)[C@@H]2C[C@@H](OC(=O)C(O)(c3cccs3)c3cccs3)C[C@H]1[C@@H]1O[C@@H]12 [Tiotropium (bromide)] | -0.664 | -4.87 | -7.11 | -4.6 | -6.76
COc1cccc2c1C(=O)c1c(O)c3c(c(O)c1C2=O)C[C@@](O)(C(=O)CO)C[C@@H]3O[C@H]1C[C@H](N)[C@H](O)[C@H](C)O1 [Doxorubicin (hydrochloride)] | 6.65 | 3.55 | -7.11 | 6.05 | -4.42
COc1cc([C@@H]2c3cc4c(cc3[C@@H](O[C@@H]3O[C@@H]5CO[C@@H](C)O[C@H]5[C@H](O)[C@H]3O)[C@H]3COC(=O)[C@H]23)OCO4)cc(OC)c1O [Etoposide] | -3.42 | 2.1 | -5.75 | 2.55 | -5.33

SMILES | difference in excitability [1] | difference in startle response [2] | difference in activity during first hour [3] | difference in habituation to acoustic stimuli [4] | difference [5]
C[C@]12CC[C@@H]3c4ccc(OS(=O)(=O)O)cc4CC[C@H]3[C@@H]1CCC2=O [Estropipate] | 1.84 | -3.42 | -3.25 | -2.86 | -4.79
CCN1CCN(Cc2ccc(Nc3ncc(F)c(-c4cc(F)c5nc(C)n(C(C)C)c5c4)n3)nc2)CC1 | 21.9 | 1.59 | -3.04 | 0.786 | 2.57
CC1(C)NC(=O)N(c2ccc([N+](=O)[O-])c(C(F)(F)F)c2)C1=O [Nilutamide] | 3 | -2.08 | -12.2 | 3.08 | -5.94
CNCCCC12CCC(c3ccccc31)c1ccccc12 [Maprotiline (hydrochloride)] | -2.87 | 5.37 | -7.95 | 0.965 | 2.3
CC(C)CN(C[C@@H](O)[C@H](Cc1ccccc1)NC(=O)O[C@H]1CO[C@H]2OCC[C@H]21)S(=O)(=O)c1ccc(N)cc1 [Darunavir] | -1.86 | 0.437 | 0.73 | 2.66 | 5.61
CCCCCOC(=O)Nc1nc(=O)n([C@@H]2O[C@H](C)[C@@H](O)[C@H]2O)cc1F [Capecitabine] | -2.56 | -2.24 | -0.876 | -0.579 | -1.26
CCCCC[C@H](O)/C=C/[C@@H]1[C@H]2C/C(=C/CCCC(=O)O)O[C@H]2C[C@H]1O [Prostaglandin I2 (sodium salt)] | 0.101 | 3.79 | 11.9 | 1.5 | 4.02
CC(C)NCC(O)c1ccc(NS(C)(=O)=O)cc1 (stereo not given) [Sotalol (hydrochloride)] | -4.39 | -2.26 | 12 | -2.03 | -2.43
C=CC(N)CCC(=O)O (stereo not given) [Vigabatrin] | -1.24 | 5.92 | 1.31 | 1.13 | -0.249
CC(C)N(CCCCOCC(=O)NS(C)(=O)=O)c1cnc(-c2ccccc2)c(-c2ccccc2)n1 | 11.4 | 6.8 | -3.12 | 5.08 | 2.84
CNC(=O)c1cc(Oc2ccc(NC(=O)Nc3ccc(Cl)c(C(F)(F)F)c3)c(F)c2)ccn1 [Regorafenib] | 20.9 | -2.66 | -3.38 | -6.09 | 1.15
CC(C)CN(C[C@@H](O)[C@H](Cc1ccccc1)NC(=O)O[C@H]1CCOC1)S(=O)(=O)c1ccc(N)cc1 [Amprenavir] | -3.12 | -6.45 | 6.71 | 0.569 | 7.88
CNC1(C)C2CCC(C2)C1(C)C (stereo not given) [Mecamylamine (hydrochloride)] | 3.59 | -1.88 | -1.28 | -4.36 | 11.1
NCC[C@H](O)C(=O)N[C@@H]1C[C@H](N)[C@@H](O[C@H]2O[C@H](CN)[C@@H](O)[C@H](O)[C@H]2O)[C@H](O)[C@H]1O[C@H]1O[C@H](CO)[C@@H](O)[C@H](N)[C@H]1O [Amikacin] | 5.08 | 3.94 | 10.9 | 2.17 | 6.4
CC(=O)[C@H]1CC[C@H]2[C@@H]3CCC4=CC(=O)CC[C@]4(C)[C@H]3CC[C@]12C [Progesterone] | 3.92 | -7.45 | -21.2 | -12.3 | -17.3
CO/N=C(\C(=O)N[C@@H]1C(=O)N2C(C(=O)[O-])=C(C[N+]3(C)CCCC3)CS[C@H]12)c1csc(N)n1 [Cefepime (hydrochloride hydrate)] | 1.19 | -0.767 | 1.35 | 1.3 | -1.46
CN(C)CCCN1c2ccccc2CCc2ccccc21 [Imipramine (hydrochloride)] | 14.5 | -8.78 | -16.4 | -11.2 | -6.91
CC(C)OC(=O)OCOP(=O)(CO[C@H](C)Cn1cnc2c(N)ncnc21)OCOC(=O)OC(C)C [Tenofovir Disoproxil (fumarate)] | 9.75 | 2.55 | 6.31 | 0.343 | 8.11
